Assay outcomes: PubChem BioAssay, National Center for Advancing Translational Sciences (NCATS)
Most compounds without a hit are left out; they make up all but 2.4% or so of the library.
D2 ag-1 – HTS Assay for Allosteric Agonists of the Human D2 Dopamine Receptor: Primary Screen for Agonists; HEK293 T-REx D2 cells, calcium flux agonist mode; activation, % at 2 µM; hit rate 0.53% among 340,000; AID 485358, 2010; D(2) dopamine receptor (Homo sapiens), P14416;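 active = activation over 3 SD above normal in the single-dose calcium agonist read, cut at about 30% in these data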; also: 0% is about no effect
Target sequence (P14416 whole entry, looked up): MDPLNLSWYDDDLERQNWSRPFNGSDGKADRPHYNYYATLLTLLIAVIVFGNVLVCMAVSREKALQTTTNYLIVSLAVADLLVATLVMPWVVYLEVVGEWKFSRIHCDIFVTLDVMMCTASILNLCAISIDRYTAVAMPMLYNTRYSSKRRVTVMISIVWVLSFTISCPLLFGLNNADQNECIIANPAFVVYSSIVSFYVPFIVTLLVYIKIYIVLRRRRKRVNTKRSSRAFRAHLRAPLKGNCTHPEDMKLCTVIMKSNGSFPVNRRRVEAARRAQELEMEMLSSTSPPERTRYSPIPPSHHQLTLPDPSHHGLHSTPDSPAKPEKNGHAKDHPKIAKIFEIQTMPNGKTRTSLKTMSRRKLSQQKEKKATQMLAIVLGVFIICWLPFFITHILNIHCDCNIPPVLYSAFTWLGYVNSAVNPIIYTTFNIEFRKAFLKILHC
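Agonism scored from kinetic calcium signal (1 read/sec, 180 s) following compound pin transfer, after a 10 s baseline. Cells: HEK293 Trex line expressing inducible D2 receptor coupled to calcium, dye-loaded after overnight culture at 30 C.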
D2 antagonist – HTS Assay for Allosteric Antagonists of the Human D2 Dopamine Receptor: Primary Screen for Antagonists | inhibition, % at 10 µM | HEK293 TREx D2 cells, calcium flux, dopamine EC80 | hit rate 2% among 340,000 | D(2) dopamine receptor (Homo sapiens), P14416; in the data active = inhibition above about 30%; inactive = below that, where a call was filed; also: 0% is about no effect
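HEK293 T-REx D2 cells, tet-induced, calcium dye no-wash. Cpd pintool add, 180 s kinetic, then EC80 DA, 180 s kinetic. Ca flux read.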
D2 PAM-1 – Beta-Arrestin HTS for Positive Allosteric Modulators of the Human D2 Dopamine Receptor: Potentiators. D(2) dopamine receptor (Homo sapiens), P14416. DiscoveRx D2 beta-arrestin cells, luminescence, 90 min; 100% = 57 uM dopamine signal. potentiation, % (test concentration not listed). hit rate 0.23% among 360,000; in the data active = potentiation above about 50%; inconclusive = mostly about 30% to 49%
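PathHunter beta-arrestin assay in DiscoveRx D2 cells. Compounds were added with an EC20 of dopamine (50 nM final) for 90 min at 37 deg C. Luminescence was read 1 h after detection reagent, with 57 uM dopamine as the EC100 control.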
D2 PAM-2 – HTS Assay for Positive Allosteric Modulators of the Human D2 Dopamine Receptor: Primary Screen for Potentiators | AID 485347, 2010 | hit rate 0.34% among 340,000 | HEK293 T-REx D2, calcium flux, EC20 dopamine potentiation | D(2) dopamine receptor (Homo sapiens), P14416 | potentiation, % at 10 µM;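 active = potentiation over 3 SD above the plate norm, cut at about 30% in these data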; also: 0% is about no effect
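Using a no-wash calcium dye in inducible, force-coupled HEK293 Trex cells expressing D2, we tracked fluorescence each second for 180 s after compound, then for 180 s after EC20 dopamine to detect augmented signalling.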
D2 ag-2 – Beta-Arrestin HTS for Positive Allosteric Modulators of the Human D2 Dopamine Receptor: Agonists; DiscoveRx PathHunter D2 beta-arrestin, luminescence, 90 min; 100% = 57 uM dopamine signal; activation, % (no concentration beside the values); hit rate 0.084% among 360,000; AID 624465, 2012; in the data active = activation above about 40%; inconclusive = between about 15% and that limit
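DiscoveRx PathHunter D2 beta-arrestin cells (2,100/well) attached overnight, then compound-stimulated 90 min at 37 C in HBSS/10 mM HEPES/0.1% Tween-20 buffer; beta-galactosidase complementation read by luminescence after 1 h at ambient temperature. Dopamine 57 uM final (EC100) as control.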
D3 ag – qHTS of D3 Dopamine Receptor Agonist: D3 Dopamine Receptor B-arrestin Agonist Confirmatory Assay. shares compounds with D2 ag-1. hit rate 4% among 2,300. Potency, µM (highest dose often 76.9 µM), for inactives: at the highest dose activation, hits mostly activators. AID 720506, 2013. DiscoveRx D3 beta-arrestin cells, luminescence, 90 min;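 also: potency is read from the fitted curve at half-maximal effect; 100% = dopamine control response; nearly all actives have a fitted effect of over 70% in size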
D2 ag-3 – qHTS of D3 Dopamine Receptor Agonist: D2 Dopamine Receptor B-arrestin Agonist Counterscreen. shares compounds with D2 ag-1. DiscoveRx PathHunter D2 beta-arrestin, luminescence, 90 min; response scale: percent relative to full dopamine signal. Potency, µM (series often up to 76.9 µM), for inactives: top-dose activation, usual class: activators. hit rate 5.9% among 2,300. AID 720507, 2013; also: potency is read from the fitted curve at half-maximal effect; % of control where 0% means no effect; nearly all actives have a fitted effect of over 70% in size
* hit, by the source's call; ? = inconclusive; / = no result shown. Unless noted, calls follow the shape of the dose curve; as a rule, active = well fitted activation curve with a large enough effect; inconclusive = small, poorly fitted or top-dose-only effect; inactive = flat fitted curve, though single readings scatter.

SMILES	D2 ag-1	D2 antagonist	D2 PAM-1	D2 PAM-2	D2 ag-2	D3 ag	D2 ag-3
O=C1CN=C(c2ccccc2)c2cc(Cl)ccc2N1	/	/	-9	/	-1	/	/
CC(CCc1ccccc1)NC(C)C(O)c1ccc(O)cc1 (stereo not drawn)	71*	64*	-14	-25	-4	11%	13%
CN1CC=C(c2c[nH]c3ccccc23)CC1	0	75*	-13	-22	-2	/	/
c1ccc(CCN2CCC(N3CCN(c4ccccc4)CC3)CC2)cc1	74*	72*	-4	-21	?	?	?
O=[N+]([O-])c1ccc(CN2CC=C(c3ccccc3)CC2)cc1	78*	89*	-21	-50	-1	5%	10%
CC1=C[C@@H]2c3cccc4[nH]cc(c34)C[C@H]2N(C)C1	/	/	92*	-32	77*	0.089µM*	2.8µM*
